A selection: hits, their analogues and other compounds. The true share with any hit is near 3.8%.
HSF1 inh: HSF1 inhibition; NIH3T3-HGL HSE-luciferase, MG132-induced, luminescence 8 h; active compounds read low; activity change, negative = inhibition, % at 7.5 µM (by protocol); 300,000 tested, 0.77% active; AID 2098;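 active = more than half of replicate wells show activity change below -50%, luminescence cut by over half; inconclusive = some wells, but at most half, below -50%; inactive = no replicate well below -50%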;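 note: luciferase reports HSF-1 transcriptional activity via heat shock element; 0% = median of DMSO wells and -100% = zero luminescence signal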
esBAF inh: blocks esBAF chromatin remodeling in mouse ES cells; 350,000 tested, 2% active; Bmi1-luciferase knock-in reporter, 24 h; 100% = twice the neutral-well signal; reporter increase, % at 12.5 µM; in the data active = activation above about 40%; inconclusive = no clear call, values can overlap the other calls;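 note: 0% = median of the plate's neutral control wells and 100% = double that signal; a rise in the Bmi1 reporter signal indicates esBAF inhibition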
HSF-1 act: increases HSF-1 driven luciferase reporter signal | AID 504408 | NIH3T3-HGL HSF-1 luciferase reporter, MG132, 8 h; 100% = twice DMSO control signal | 300,000 tested, 1.7% active | activation, % at 9 µM;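 active = mean replicate activation of at least 50% with a set share of replicates each reaching 50%; inconclusive = only one of those two conditions met; inactive = mean below 50% and too few replicates reaching it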;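 note: 0% = median of the neutral control wells and 100% = twice that signal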
Wnt act: Wnt/beta-catenin pathway activation; Wnt/beta-catenin reporter cell assay, activator, plate reader; 300,000 tested, 1.2% active; activation, % at 9.35 µM; AID 743398; in the data active = activation above about 30%, passing the limit was not always enough; inconclusive = no clear call, values can overlap the other calls;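 note: 0% = neutral control wells and 100% = positive control wells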
MITF act: activators of MITF-driven TRPM1 promoter activity in SK-MEL-5 cells | SK-MEL-5 TRPM1-promoter luciferase, 24 h; % of positive control, neutral wells = 0 | activation, % at 12.5 µM | 300,000 tested, 0.75% active;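 active = mean activation of at least 80% with every replicate also reaching 80%; inconclusive = mean reaches 80% but some replicate falls short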;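 note: 0% = neutral control wells and 100% = parthenolide positive control wells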
Starred values were filed as active, the others as inactive; ? = inconclusive; · = not tested or not shown.

SMILES	HSF1 inh	esBAF inh	HSF-1 act	Wnt act	MITF act
CCCN(C)C[C@H]1Oc2cc(C3=CCCCC3)ccc2S(=O)(=O)N([C@H](C)CO)C[C@@H]1C	·	0	·	·	·
CC(=O)NC(CC(=O)O)c1ccccc1 (stereo not drawn)	-5	-8	-9	-2	5
CCC(CO)Oc1cc(NCc2ccccc2)c2ncn(C(C)C)c2c1 (stereo not drawn)	·	60*	·	-3	-10
N#Cc1ccc(-c2csc(-c3ccno3)n2)cc1	-7	·	0	-1	·
O=C(c1cccs1)N(CCN1CCCCC1)CC1CCCN(C2CCCC2)C1 (stereo not drawn)	7	24	7	6	39
O=C(c1ccc(-c2ccccc2Cl)s1)N1CCOCC1	24	·	33	10	92*
Cc1nn(-c2ccccc2)c2sc(C(=O)N3CCOCC3)cc12	10	44*	26	·	25
CCOC(=O)c1c(N)n[nH]c1-c1ccc(OC)cc1	8	-5	0	·	-14
CCCCOc1ccc(C(=O)Nc2ccc3c(c2)OCO3)cc1	7	42*	26	35*	71
COCCOC(=O)C1=C(C)NC(C)=C(C(=O)OCCOC)C1/C=C/c1ccccc1OC	47	·	77*	2	-7
C[C@@H]1CN([C@@H](C)CO)C(=O)c2ccccc2-c2ccccc2CO[C@H]1CN(C)Cc1ccc(C(=O)O)cc1	·	-1	·	·	·
COCC(=O)N1C[C@@H](C)[C@@H](OC)CN(C)C(=O)c2ccc(NC(=O)c3ccc(OC)cc3)cc2OC[C@@H]1C	·	-19	·	·	·
Cc1ccc(SCc2ccc(C(=O)N3CCCC3)cc2)cc1	37	·	58*	5	28
COCC(=O)Nc1ccc(N2CCN(c3ccccc3)CC2)c(F)c1	-1	7	0	0	10
COC(=O)c1ccc(CN2CCC(CO)(Cc3ccccc3Cl)CC2)cc1	2	0	-3	-1	3
N#C/C(=C/c1cccs1)c1ccccn1	9	·	31	44*	?
O=C(C1COc2ccccc2O1)N1CCc2ccccc2C1 (stereo not drawn)	0	47*	-2	·	·
CCOc1ccc2nc(NC(=O)/C=C/c3ccc4c(c3)OCO4)sc2c1	-43	·	-59	-2	-4
CCC(CC)COC(=O)C1=C(C)NC(=O)NC1c1cc(OC)ccc1OC (stereo not drawn)	26	-9	70*	-2	1
CCSc1nsc(NC(=O)Nc2ccccc2Cl)n1	·	41*	·	5	·
COc1ccc(/C=C/C(=O)Nc2cc(C)nn2-c2nc3ccccc3[nH]2)cc1	144	·	190*	8	92*
NC(=O)c1ccccc1NC(=O)Nc1ccccc1Cl	3	·	12	-2	3
Oc1c(Cl)cc(Cl)cc1/C=N/NC(=S)NC1CC2C=CC1C2 (stereo not drawn)	12	·	52*	0	·
CN(C)CC(=O)Nc1ccc2c(c1)[C@@H]1C[C@@H](CC(=O)NCc3ccccn3)O[C@H](CO)[C@@H]1O2	·	-1	·	·	·
C[C@@H]1CN([C@H](C)CO)C(=O)c2cc(NC(=O)Nc3ccc(C(F)(F)F)cc3)ccc2O[C@@H](C)CCCCO[C@@H]1CN(C)C(=O)CCCN(C)C	·	-5	·	·	·
SMILES	HSF1 inh	esBAF inh	HSF-1 act	Wnt act	MITF act
O=C(Nc1ccc2c(c1)OCO2)Nc1ccc(F)cc1F	28	30	46	20	?
COc1ccc(-n2c(C)c(C)c3c(N)ncnc32)cc1	-57*	-9	-69	3	9
Cc1ccc(C(=O)Nc2nc3c(s2)CCCC3)o1	25	-6	60*	57*	31
O=C(C[C@@H]1CC[C@@H]2[C@H](COC[C@@H](O)CN2S(=O)(=O)c2ccccc2)O1)N1CCOCC1	·	3	·	·	·
Cc1ccc(NC(=O)Nc2ccc3c(c2)OCO3)c(Br)c1	10	?	9	6	42
Cn1nc(C(F)(F)F)cc1-c1ccc(S(N)(=O)=O)s1	-8	52*	-28	23	72
COc1ccc(/C=C/C(=O)c2cc(Br)ccc2OC(=O)c2ccco2)cc1OC	15	-3	18	-1	-7
O=C(c1cc(-c2ccc(Cl)cc2Cl)on1)N1CCCC1	-10	-49	-15	-1	3
COc1ccc(-c2cc(-c3ccccc3)c(C#N)c(S(C)=O)n2)cc1 (stereo not drawn)	119	-1	146*	-26	-68
COc1ccc2c(C)nc(Nc3nc(-c4ccccc4)cc(=O)[nH]3)nc2c1	65	-62	95*	-17	-70
Cc1cc(NC(=O)c2ccoc2C)ccc1Br	·	88*	·	57*	86*
C[C@@H]1CN([C@H](C)CO)C(=O)c2cc(NC(=O)c3ccncc3)ccc2O[C@H]1CN(C)S(=O)(=O)c1cccs1	·	1	·	·	·
CCc1ccc(C(C)NC(=O)c2ccc3c(c2)OCO3)cc1 (stereo not drawn)	11	·	2	12	-16
CCOC(=O)N1CCN(C(=O)c2ccc3c(c2)N(Cc2ccccc2)CCS3)CC1	0	4	-1	0	1
COCC(=O)Nc1ccc2c(c1)C(=O)N(C)C[C@H](OC)[C@@H](C)CN[C@@H](C)CO2	·	0	·	·	·
CCOC(=O)/C=C/C(=O)Nc1ccccc1-c1ccccc1NC(=O)/C=C/C(=O)OCC	-56*	·	-56	11	-12
Cc1ccc(NS(=O)(=O)c2cc(Br)cnc2N)cc1C	20	-1	47	-2	-9
COc1ccc(C(=O)Nc2ccc(C(F)(F)F)n(C)c2=O)cc1	3	·	-5	63*	28
C[C@H](CO)N1C[C@H](C)[C@H](CN(C)Cc2ccc3c(c2)OCO3)Oc2ccc(NC(=O)c3ccncc3)cc2C1=O	·	1	·	·	·
O=[N+]([O-])c1ccc(-c2cn(-c3ccccc3)c(=S)[nH]2)cc1	17	·	30	49*	14
Cc1ccccc1-c1noc(-c2ccc(O)cc2)n1	19	38	53*	28	74
CCS(=O)(=O)Nc1ccc2c(c1)C(=O)N(C)C[C@@H](OC)[C@@H](C)CN(C)[C@H](C)CO2	·	4	·	·	·
COc1ccc(/C=N/NC(=O)Cc2cccs2)cc1	18	59*	34	25	·
O=C(CN1C(=O)S/C(=C\C=C\c2ccccc2)C1=O)Nc1cccc(O)c1	105	65*	154*	24	52
CSc1ccc(CN(C)C(=O)c2cc3ccccc3o2)cc1	14	57*	45	-1	58
SMILES	HSF1 inh	esBAF inh	HSF-1 act	Wnt act	MITF act
Cc1ccc(OCC(=O)NC(=S)Nc2ccc3c4c(cccc24)CC3)cc1	-11	·	16	-1	-7
N/C(=N\OC(=O)COc1ccc(Cl)cc1Br)c1ccncc1	·	·	·	45*	92*
O=C(CC(SCc1ccco1)c1ccc(O)cc1)c1cccs1 (stereo not drawn)	14	71*	22	·	67
CCn1nc(C)cc1-c1nnc(Sc2ncc([N+](=O)[O-])s2)n1C	80	-2	122*	-11	-93
C[C@@H]1CN([C@H](C)CO)C(=O)Cc2cc(NC(=O)CCN3CCOCC3)ccc2O[C@@H]1CN(C)S(=O)(=O)c1ccc(F)cc1	·	2	·	·	·
O=C(C[C@@H]1C=C[C@H](NC(=O)Nc2ccc(C(F)(F)F)cc2)[C@@H](CO)O1)NCc1cc(F)cc(F)c1	·	5	·	·	·

From PubChem
